# Bioassay records (PubChem BioAssay)
# Tau filament bind: qHTS Assay for Tau Filament Binding | Microtubule-associated protein tau (Homo sapiens), P10636 | recombinant tau filaments, thioflavin S fluorescence, 15 h; filaments grown with octadecylsulfate alongside compound | Potency, µM (highest dose often 57.1 µM) | actives 2% (n = 71,000) | AID 596, 2007;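 further: actives lower thioflavin S fluorescence by blocking filaments or displacing dye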
#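 ThS-based fibril read: tau 1 uM final, inducer ODS 30 uM final, 37 C for 15 h, ex 450/em 510 nm.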
# TSHR agonist: qHTS Assay for Agonists of the Thyroid Stimulating Hormone Receptor | Potency, µM (titrated, usually from 57.1 µM), usual class: activators | HEK293-CNG-TSHR cells (CNG channel as cAMP sensor), membrane potential dye, cAMP | Thyrotropin receptor (Homo sapiens), P16473 | actives 0.48% (n = 73,000); active means well fitted activation curve with a large enough effect in the main read-out, with a control signal flat, not every such curve was filed as active; inconclusive means small, poorly fitted or top-dose-only effect, or a change in a side signal; inactive means no such curve, though single readings can be large or run the other way; reference of the percent scale not stated here;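 further: the control signal comes from parental cells without the receptor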
# Target sequence (P16473 whole entry, looked up): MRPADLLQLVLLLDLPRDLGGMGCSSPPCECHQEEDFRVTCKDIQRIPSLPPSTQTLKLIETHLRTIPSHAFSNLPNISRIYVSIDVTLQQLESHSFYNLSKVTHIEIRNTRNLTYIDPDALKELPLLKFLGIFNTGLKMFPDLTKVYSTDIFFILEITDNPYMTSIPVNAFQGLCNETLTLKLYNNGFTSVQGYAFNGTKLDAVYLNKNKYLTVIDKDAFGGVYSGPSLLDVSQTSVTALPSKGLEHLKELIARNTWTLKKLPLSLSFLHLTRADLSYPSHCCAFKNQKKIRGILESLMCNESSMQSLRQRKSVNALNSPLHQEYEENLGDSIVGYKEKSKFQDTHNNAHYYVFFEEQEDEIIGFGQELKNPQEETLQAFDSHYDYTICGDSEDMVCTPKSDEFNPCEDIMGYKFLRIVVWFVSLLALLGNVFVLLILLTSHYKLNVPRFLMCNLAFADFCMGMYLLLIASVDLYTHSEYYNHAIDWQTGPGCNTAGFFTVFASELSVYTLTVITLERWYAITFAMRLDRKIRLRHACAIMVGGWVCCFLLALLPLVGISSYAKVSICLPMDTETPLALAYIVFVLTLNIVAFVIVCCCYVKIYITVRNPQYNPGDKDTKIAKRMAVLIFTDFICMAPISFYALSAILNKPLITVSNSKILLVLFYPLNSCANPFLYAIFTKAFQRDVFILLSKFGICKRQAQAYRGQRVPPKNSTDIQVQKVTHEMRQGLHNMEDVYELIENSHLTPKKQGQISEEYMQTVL
#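 HEK 293 cells stably expressing TSHR and a cAMP-gated CNG channel; parental CNG-only cells as counterscreen. Cells preloaded 60 min with membrane potential dye plus 100 uM RO 20-1724, then compound 30 min; fluorescence read at 590 nm.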
# ERK AVP block: qHTS Assay for Inhibitors of the ERK Signaling Pathway using a Homogeneous Screening Assay; HEK293-V1b, vasopressin-stimulated pERK AlphaScreen; Potency, µM (highest dose often 57.5 µM), actives largely listed as inhibitors; actives 0.99% (n = 72,000); AID 995, 2007; further: nearly all actives have a fitted effect of over 55% in size
#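 Overnight-seeded V1b-HEK293 cells in 1% FBS got compound, then vasopressin (25 nM final, 5 min, 37C), then lysis buffer. AlphaScreen detection of phospho-ERK; activity normalized to basal and full-stimulation controls.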
# FLuc inh: qHTS Assay for Inhibitors of Firefly Luciferase | Luciferin 4-monooxygenase (Photinus pyralis), P08659 | Potency, µM (highest dose often 57.1 µM), actives largely listed as inhibitors | purified firefly luciferase, luminescence, 8 min | actives 2.2% (n = 72,000); further: nearly all actives have a fitted effect of over 40% in size
#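 Compounds were tested as concentration series (qHTS) against purified P. pyralis luciferase with luciferin and 10 uM ATP in 50 mM imidazole pH 7.2, 50 mM KCl, 7 mM MgCl2, 0.01% Tween 20, 0.05% BSA. Luminescence was read after 8 min at ambient temperature.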
# HEK293 cAMP ctrl: qHTS Assay for Agonists of the Thyroid Stimulating Hormone Receptor: Activators of Intracellular cAMP Concentrations in Parental HEK 293 | parental HEK293 CNG cAMP sensor, membrane potential fluorescence | Potency, µM (doses to about 57.1 µM), hits mostly activators | actives 2.5% (n = 73,000); further: nearly all actives have a fitted effect of over 55% in size
#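 Parental HEK 293 cells stably expressing a cAMP-gated CNG channel were loaded with membrane potential dye containing 100 uM RO 20-1724 for 60 min. Compound added for 30 min; depolarization read as fluorescence intensity at 590 nm.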
# PK Bst: Pyruvate Kinase | purified pyruvate kinase, luminescence ATP production; ribose 5-phosphate activator present at AC10 | Potency, µM | actives 1.2% (n = 51,000) | AID 361, 2006; in the data active means potency below about 11 µM; inconclusive means mostly about 12 µM to 25 µM;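 the screen sought inhibitors and activators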
# A number is an active result; 0 = inactive; ? = inconclusive; - = no result shown; ! = a repeat was not active; [ ] = dose if it differs, or a comment. Sampled rows, rich in hits. Any-hit rate of the full collection: about 7.2%. Unless noted, the call rests on the fitted dose curve; in most records, active means well fitted curve in the direction sought with a large enough effect; inconclusive means small, poorly fitted or top-dose-only effect, or another doubt; inactive means no such curve, though single readings can be large; an effect the other way counts as inactive or inconclusive.
SMILES,Tau filament bind,TSHR agonist,ERK AVP block,FLuc inh,HEK293 cAMP ctrl,PK Bst
Cc1cc(N2CCOCC2)c2c(N)c(Br)cc(C)c2n1,3.16µM,0[11.4 µM],?,0,0[11.4 µM],-
COc1cc(C(=O)Nc2cc(-c3nc4cc(C)ccc4o3)ccc2C)cc(OC)c1OC,0,0,0,1µM,0,-
Clc1ccccc1OCc1nc(-c2ccncc2)no1,0,0,0,?,0,-
COC(=O)[C@@]1(Cc2ccc(F)cc2)[C@H]2c3cc(C(=O)N4CCCC4)n(Cc4ccccc4)c3C[C@H]2CN1C(=O)c1ccccc1,0,?,0,-,?,-
O=C(Nc1cccc2nsnc12)c1cccs1,0,0,0,16µM!,0,0
CC(=O)Nc1ccc(S(=O)(=O)Nc2ccc(N3CCOCC3)cc2)cc1,0,0,0,0,0,0
O=C(c1cc(-c2ccco2)on1)N1CCN(c2ccccc2)CC1,0,0,0,0,0,-
Cc1cc(C(=O)N[C@@H](c2ccccc2)[C@]2(C)C[C@H]2[C@@H](C)C(=O)Nc2ccc3ccccc3c2)n(C)n1,0,0,0,-,0,-
Cc1cc2cc(CNC(=O)Nc3ccccc3)ccc2n1C,20µM,0,0,0,0,0
CC(=O)Nc1ccc(C(=O)Nc2ccc(S(=O)(=O)NCC3CCCO3)cc2)cc1 (stereo not given),0,0,0,0,0,0
O=C(COc1ccccc1Cl)Nc1ccc2c(c1)OCCO2,0,?,0,10µM,?,-
O=c1c(-c2ccccc2)nc2cnc(N3CCNCC3)nc2n1Cc1cccs1,5µM,0,0,0[11.4 µM],0,-
CCOc1ccc(C2c3c(oc4cc(C)c(C)cc4c3=O)C(=O)N2CCCN2CCOCC2)cc1 (stereo not given),15.8µM,0,-,0,0,-
COc1ccc(Oc2ncc3ncc(=O)n(Cc4cccc(OC)c4)c3n2)cc1,0,?,0,0[11.4 µM],?,-
CC(C)NC(=O)N1CCCC2(CCN(C(=O)c3cccc(F)c3)CC2)C1,0,0,0,0[11.4 µM],0,-
CC(=O)NC(CC(=O)O)C(=O)NC(CCC(=O)O)C(=O)O (stereo not given),-,-,0,-,-,-
Cc1cc(N2CCOCC2)nc2ccc(NC(=O)CCC(=O)N3CCCC(C)C3)cc12 (stereo not given),0,0,0,25µM,0,-
CCOC(=O)CS(=O)(=O)c1nc(-c2ccccc2)cc(C(F)(F)F)n1,20µM,0,?,0,0,-
Cc1nc2ccc(Cl)cc2nc(C)/c1=N\O,13µM,0,0,?,0,0
O=C(c1ccncc1)N1CCC[C@@]2(CCN(Cc3ccncc3)C2)C1,0,0,0,0[11.4 µM],0,-
CO[C@@H]1CC[C@@]2(C)[C@@H](CC[C@@]3(C)[C@H]2CC=C2[C@H]4CC(C)(C)[C@H](O)[C@@H](OC(C)=O)[C@]4(CO)[C@H](O)C[C@]23C)[C@@]1(C)CO (tested in a mixture with another compound),0,15.8µM,?,0,0,-
COc1ccc(Nc2ccc3c(c2)=NC2(CCCCC2)[N+]=3[O-])cc1,16µM,?,16µM,?,0,-
CCOC(=O)c1sc(NC(=O)c2ccc(C)o2)nc1C,0,?,0,13µM,?,-
COc1ccc(OC)c(N=c2oc3cc(O)ccc3cc2C(N)=O)c1,0,0,?,13µM,0,0
O=c1c(-c2cccc(F)c2)nc2cncnc2n1Cc1ccc(F)cc1,0,0,?,0[11.4 µM],0[2.29 µM],-
SMILES,Tau filament bind,TSHR agonist,ERK AVP block,FLuc inh,HEK293 cAMP ctrl,PK Bst
CN(C)CCCN=c1c2ccccc2n(C)c2[nH]c(=O)n(C)c(=O)c12,0[11.4 µM],0[11.4 µM],0[11.5 µM],0[11.4 µM],0[11.4 µM],-
O=C1c2ccccc2-c2n[nH]c3cccc1c23,0,?,10µM,0,?,-
CC(C)n1c(C(=O)OCC(=O)NCc2ccc3c(c2)OCO3)cc2sccc21,0,?,0,0,7.9µM,0
COc1ccccc1-c1ccc2ncnc(N(C)Cc3ccco3)c2c1,0,?,0,0[2.29 µM],3.2µM,-
CN(C)Cc1cc(O)c(O)c(CN(C)C)c1,0[11.4 µM],0[11.4 µM],0[11.5 µM],0[11.4 µM],0[11.4 µM],-
CCC(=O)N1CCCc2cc(S(=O)(=O)N3CCN(c4ncccn4)CC3)ccc21,0,0,?,0,0,-
Cc1nc2cncnc2n(Cc2ccccc2)c1=O,0,0,0,0[11.4 µM],0,-
Cc1ccc(N2C(=O)c3ccc(N)cc3C2=O)cc1,0,?,0,16µM,0,-
Cc1c(CCC(=O)O)c(=O)oc2cc3occ(-c4ccc(F)cc4)c3cc12,0,0,0,0,0,8.3
CCCn1c(=O)c2[nH]c(-c3ccccc3)nc2n(CCC)c1=O,?,0,0,0,0,-
CC(C)(C)c1ccc(-c2noc(CCC(N)=O)n2)cc1,0,0,0,12.6µM,0,0
Nc1cc2c(nc3c4ccccc4c(N)cc3[n+]2-c2cccc3ccccc23)c2ccccc12 (tested in a mixture with another compound),0.63µM,0[11.4 µM],?,0[11.4 µM],0[11.4 µM],-
O=C(Nc1ccc(Cc2ccncc2)cc1)c1ccc(Br)o1,0,0,0,0,0,0
C=C(C)[C@H]1CC=C(C)C(=O)C1,0,0,0,-,0,-
C=C1C[C@@]23C[C@@]1(O)CC[C@@H]2[C@]12C=C[C@@H](O)[C@](C)(C(=O)O1)[C@@H]2[C@@H]3C(=O)O,-,-,0,-,-,-
c1nc(N2CCNCC2)c2cc(-c3ccc4c(c3)OCO4)ccc2n1,0,0,0,0[2.29 µM],0,-
O=C(O)c1ccc(Nc2ccnc3cc(Cl)ccc23)cc1O,0[11.4 µM],0[11.4 µM],0[11.5 µM],0[11.4 µM],0[11.4 µM],-
O=C1SC(c2ccccc2)=N/C1=C/c1ccco1,25µM,0,0,0,0,0
COCCOC(=O)c1[nH]c2c(c1C)C(=O)C(C(=O)OC)C(C)C2 (stereo not given),0,0,0,10µM,0,-
CN1C(=O)CSc2ccc(NC(=O)N3CCN(c4ccccn4)CC3)cc21,0,?,?,0,?,0
O=S(=O)(c1ccccc1)N1CCC[C@@]2(CCN(c3cccc(-c4ccccc4)c3)C2)C1,0,0,0,0[11.4 µM],0,-
COc1ccc(-n2ncc3c(NC(C)C)ncnc32)cc1,-,0,-,-,0,-
CCNc1ncc2nc(-c3ccc(F)cc3)c(=O)n(CCc3ccccc3)c2n1,?,?,?,0[11.4 µM],?,-
O=C(COc1ncnc2ccc(Br)cc12)Nc1ccc(N2CCOCC2)cc1,0,0,0,0,0,0
Cc1ccsc1C(=O)OCC(=O)N1CCOCC1,0,0,0,0,0,0
Cc1cccc2sc(NC(=O)C3CCCO3)nc12 (stereo not given),0,-,0,0,0,0
Cc1ccc(-c2nnc(N3CCN(C(=O)c4ccco4)CC3)c3ccccc23)cc1,0,0,25µM,0,0,0
